Source: PubChem BioAssay (NCATS)
Results filed as inconclusive are left out. Calls of active or inactive are those of the source. Unless noted, calls follow the shape of the full dose curve.

Experiments:
[1] = qHTS for Inhibitors of the Functional Ribonucleoprotein Complex (vRNP) of Lassa (LASV) Arenavirus: LASV Primary Screen - GLuc reporter signal (AID 1347082; calls by dose curve; tested in HEK293 reporter line; also: nearly all actives have a fitted effect of over 60% in size); settings: LASV minigenome vRNP, Gaussia luciferase reporter; series mostly up to 57.5 µM
[2] = qHTS for Inhibitors of the Functional Ribonucleoprotein Complex (vRNP) of Lassa (LASV) Arenavirus: Viability assay - alamar blue signal for LASV Primary Screen (AID 1347083; calls by dose curve; tested in HEK293 reporter line; also: nearly all actives have a fitted effect of over 80% in size); settings: cell viability, alamar blue fluorescence (LASV minigenome counter-screen); series mostly up to 57.5 µM
[3] = qHTS for Inhibitors of the Functional Ribonucleoprotein Complex (vRNP) of Lymphocytic Choriomeningitis Arenaviruses (LCMV): Viability assay - alamar blue signal for LCMV Primary Screen (AID 1347085; calls by dose curve; tested in HEK293 reporter line; also: nearly all actives have a fitted effect of over 80% in size); settings: alamar blue viability counter-screen, LCMV vRNP screen cells; series mostly up to 57.5 µM
[4] = target: Nucleoprotein (Lymphocytic choriomeningitis virus (strain Armstrong)) (UniProt P09992); test: qHTS for Inhibitors of the Functional Ribonucleoprotein Complex (vRNP) of Lymphocytic Choriomeningitis Arenaviruses (LCMV): LCMV Primary Screen - GLuc reporter signal (AID 1347086); settings: LCMV minigenome vRNP cell assay, Gaussia luciferase reporter; series mostly up to 57.5 µM; also: nearly all actives have a fitted effect of over 70% in size
Sequence of Nucleoprotein (Lymphocytic choriomeningitis virus (strain Armstrong)) (P09992 whole entry, looked up): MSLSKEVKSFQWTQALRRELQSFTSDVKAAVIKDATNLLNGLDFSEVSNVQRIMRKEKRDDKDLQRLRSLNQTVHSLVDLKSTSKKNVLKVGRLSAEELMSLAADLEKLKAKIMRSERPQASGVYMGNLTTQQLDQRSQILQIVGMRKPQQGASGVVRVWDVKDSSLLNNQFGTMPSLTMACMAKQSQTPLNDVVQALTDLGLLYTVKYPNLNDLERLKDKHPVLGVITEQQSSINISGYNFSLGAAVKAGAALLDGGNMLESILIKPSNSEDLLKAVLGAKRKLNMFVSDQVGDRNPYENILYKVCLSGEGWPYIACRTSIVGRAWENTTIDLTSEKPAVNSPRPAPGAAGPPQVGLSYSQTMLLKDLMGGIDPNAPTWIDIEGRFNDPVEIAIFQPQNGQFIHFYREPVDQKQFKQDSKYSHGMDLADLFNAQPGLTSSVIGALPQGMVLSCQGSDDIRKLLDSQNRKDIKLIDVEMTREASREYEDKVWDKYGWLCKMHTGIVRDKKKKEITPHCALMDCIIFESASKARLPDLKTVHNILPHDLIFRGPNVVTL

[5] = target: Parathyroid hormone/parathyroid hormone-related peptide receptor (Homo sapiens) (UniProt Q03431); test: qHTS for PTHR1 Agonists: Optimization Screen against the NCGC LOPAC library (AID 1347079; active = well fitted curve in the direction sought with a large enough effect; an effect the other way counts as inactive or inconclusive;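 also: GloSensor cAMP luminescence in HEK-293 GP2 cells expressing human PTHR1 with IBMX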); settings: HEK293 GP2 PTHR1 GloSensor cAMP luminescence, 1 h; series mostly up to 57.1 µM
Sequence of Parathyroid hormone/parathyroid hormone-related peptide receptor (Homo sapiens) (Q03431 whole entry, looked up): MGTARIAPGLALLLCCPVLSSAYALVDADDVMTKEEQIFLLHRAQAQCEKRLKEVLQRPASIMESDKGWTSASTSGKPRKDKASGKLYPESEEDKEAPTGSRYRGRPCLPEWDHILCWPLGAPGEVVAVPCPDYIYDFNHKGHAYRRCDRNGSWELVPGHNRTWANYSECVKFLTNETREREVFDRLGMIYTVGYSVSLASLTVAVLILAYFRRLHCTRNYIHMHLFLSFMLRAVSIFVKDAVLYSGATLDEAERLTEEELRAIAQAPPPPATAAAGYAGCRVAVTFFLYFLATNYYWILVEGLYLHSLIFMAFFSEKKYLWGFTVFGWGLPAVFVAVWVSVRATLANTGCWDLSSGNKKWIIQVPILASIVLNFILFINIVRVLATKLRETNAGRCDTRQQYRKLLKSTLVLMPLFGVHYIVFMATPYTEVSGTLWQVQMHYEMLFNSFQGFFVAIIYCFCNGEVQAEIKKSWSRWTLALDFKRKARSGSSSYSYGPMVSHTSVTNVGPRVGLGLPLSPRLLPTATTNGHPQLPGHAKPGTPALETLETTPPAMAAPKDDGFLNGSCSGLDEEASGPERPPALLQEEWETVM
Outline: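 Agonist readout: GloSensor cAMP luminescence, read after 15 min at room temperature. HEK-293-derived GP2 line carries PTHR1; compounds tested as a titration for 1 hr at 37C in presence of IBMX. M-PTH (1-15) served as control.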

[6] = qHTS of pediatric cancer cell lines to identify multiple opportunities for drug repurposing: Primary screen for DAOY cells (AID 1347090; active = well fitted curve in the direction sought with a large enough effect; an effect the other way counts as inactive or inconclusive; also: nearly all actives have a fitted effect of over 55% in size; also: potency is read from the fitted curve at half-maximal effect); settings: DAOY medulloblastoma viability, CellTiter-Glo luminescence, 48 h; series mostly up to 92.7 µM
Outline: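 Eight- or eleven-point concentration series, 48 h treatment at 37 degrees C in growth media; readout CellTiter-Glo luminescence. Potency and efficacy were taken from the concentration-response curves.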

[7] = qHTS of pediatric cancer cell lines to identify multiple opportunities for drug repurposing: Primary screen for TC32 cells (AID 1347089; active = well fitted curve in the direction sought with a large enough effect; an effect the other way counts as inactive or inconclusive; also: nearly all actives have a fitted effect of over 60% in size); settings: TC32 Ewing sarcoma viability, CellTiter-Glo luminescence, 48 h; series mostly up to 92.2 µM
Description: (§1) Drug repurposing or repositioning has been offered as a strategy for drug development in oncology programs. This approach has special potential for childhood cancers and other rare or orphan diseases, where the expected return on new drug development has been a disincentive to pharmaceuticals.
(§2) In this project we exploit the poly-pharmacology of drugs to discover new indications via phenotypic screening of a panel of 19 well-characterized cell lines derived from solid tumors seen in children and adolescents. The goal is to identify approved drugs with previously unrecognized anticancer properties that has the potential to reveal new mechanisms and biological processes involved in carcinogenesis or drug resistance. We employed a titration-based paradigm (quantitative high-throughput screening or qHTS), where all compounds were tested at multiple concentrations for their effect on cell viability. […] We screened the NIH Chemical Genomics Center (NCGC) Pharmaceutical Collection (NPC) and Mechanism Interrogation Plate (MIPE) small molecule collections of approved and investigational compounds against these cell lines; and measured metabolically active cells after 48 hours of compound treatment as a proxy for cell viability. […]
(§3) [1] Shen, M et al. Quantitative high-throughput phenotypic screening of pediatric cancer cell lines identifies multiple opportunities for drug repurposing. […]

[8] = qHTS of pediatric cancer cell lines to identify multiple opportunities for drug repurposing: Primary screen for SJ-GBM2 cells (AID 1347091; active = well fitted curve in the direction sought with a large enough effect; an effect the other way counts as inactive or inconclusive); settings: SJ-GBM2 viability, CellTiter-Glo luminescence, 48 h; series mostly up to 92.7 µM
Description: as §1, §2, §3

Measured: Potency

O=C/C=C/c1ccccc1
inactive: [1] | [2] | [3] | [4]

CC(C)[C@@]1(NC(=O)[C@@H]2C[C@@H]3c4cccc5[nH]cc(c45)C[C@H]3N(C)C2)O[C@@]2(O)[C@@H]3CCCN3C(=O)[C@H](Cc3ccccc3)N2C1=O
inactive: [5] | [1] | [2] | [3] | [4]

C[CH2][Hg][S]c1ccccc1C(=O)O
active: [6] 2660 nM
inactive: [1] | [2] | [3] | [4]

C/C(O)=C(\C#N)C(=O)Nc1cc(Br)ccc1Br
inactive: [5] | [1] | [2] | [3] | [4]

O[C@H]1[C@H]2[C@H](O)CCCN2C[C@H]1O
inactive: [1] | [2] | [3] | [4]

CCCSP(=O)(OCC)SCCC
inactive: [2] | [3] | [7] | [6] | [8]

N#C/C(=C/c1ccc(O)c(O)c1)C(N)=S
inactive: [1] | [2] | [3] | [4]

COc1ccc2c(c1)c(CCN1CCOCC1)c(C)n2C(=O)c1cccc(Cl)c1Cl
inactive: [1] | [2]

N[C@@H](CCl)C(=O)O
inactive: [5] | [1] | [2] | [3] | [4]

C[Se]C[C@H](N)C(=O)O
inactive: [5] | [1] | [2] | [3] | [4]

C[N+]1(C)[C@@H]2CC(OC(=O)[C@H](CO)c3ccccc3)C[C@H]1[C@H]1O[C@@H]12 (stereo partly drawn)
inactive: [1] | [2] | [3] | [4]

CCN(CC)c1ncnc2c1ncn2[C@@H]1O[C@H](COP(=O)(O)OP(=O)(O)C(Br)(Br)P(=O)(O)O)[C@@H](O)[C@H]1O
inactive: [1] | [2] | [3] | [4]

CC1=C2C[C@H]3[C@@H](CC=C4C[C@@H](O)CC[C@@]43C)[C@@H]2CC[C@]12O[C@@H]1C[C@H](C)CN[C@H]1[C@H]2C
inactive: [1] | [2] | [3] | [4]

CN1[C@H]2CC[C@@H]1[C@@H](C(=O)O)[C@@H](OC(=O)c1ccccc1)C2
inactive: [1] | [2] | [3] | [4]

COc1cc(CC(C)N)c(OC)cc1I (stereo not drawn)
inactive: [5] | [1] | [2] | [3] | [4]

COc1ccc2[nH]c3c(c2c1)CCNC3
inactive: [5] | [1] | [2] | [3] | [4]

NC(N)=NOCC[C@H](N)C(=O)O
inactive: [5] | [1] | [2] | [3] | [4]

COc1ccc2c(c1O)-c1cccc3c1[C@@H](C2)N(C)CC3
inactive: [1] | [2] | [3] | [4]

O=C(O)c1cc[c]([Hg][Cl])cc1
inactive: [1] | [2] | [3] | [4]

COC1=CC=C2[C@H]3Cc4ccc(OC)c5c4[C@@]2(CCN3C)[C@H]1O5
inactive: [2] | [3] | [4]

O=c1c2ccccc2[se]n1-c1ccccc1
inactive: [1] | [2] | [3] | [4]

C[C@]12C=CC(=O)C=C1CC[C@@H]1[C@@H]2CC[C@]2(C)OC(=O)CC[C@@H]12
inactive: [1] | [2] | [3] | [4]

CC(C)CC(NP(=O)(O)O[C@@H]1O[C@@H](C)[C@H](O)[C@@H](O)[C@H]1O)C(=O)NC(Cc1c[nH]c2ccccc12)C(=O)O (stereo partly drawn)
inactive: [1] | [2] | [3] | [4]

NC(=O)c1cc(N2CC2)c([N+](=O)[O-])cc1[N+](=O)[O-]
inactive: [5] | [1] | [2] | [4]

C[C@@H]1[C@@H]2Cc3ccc(O)cc3[C@@]1(C)CCN2CC1CC1
inactive: [5] | [1] | [2] | [3] | [4]

O=P(O)(O)C(Cl)(Cl)P(=O)(O)O
inactive: [1] | [2] | [3] | [4]

CN[C@H]1C[C@@H](N)[C@H](O)[C@@H](O[C@@H]2O[C@H](CO)[C@H](O)[C@@H]3OC4(O[C@H]23)O[C@H](C(N)CO)[C@H](O)[C@H](O)[C@H]4O)[C@@H]1O (stereo partly drawn)
inactive: [1] | [2] | [3] | [4]

CN(N=O)c1cc(O)ccc1O
inactive: [5] | [1] | [2] | [3] | [4]

CCN(CCCl)Cc1ccccc1Br
inactive: [1] | [2] | [3] | [4]

C=CCN(C1=NCCN1)c1c(Cl)cccc1Cl
inactive: [1] | [2] | [3] | [4]

C=CCN1CC[C@]23c4c5ccc(O)c4O[C@@H]2/C(=N/N=C2\CC[C@@]4(O)C6Cc7ccc(O)c8c7[C@@]4(CCN6CC=C)[C@@H]2O8)CC[C@@]3(O)C1C5
inactive: [5] | [1] | [2] | [3] | [4]
